About 83,000 compounds went through this panel and 20% of them were active in at least one assay; those are over-represented in the sample as a whole.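 Single-dose data. Exposure time 48 hours. Values below 10 considered active.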 Values without a mark were called inactive. Calls of active or inactive are those of the source.

Test systems include T-47D breast; BT-549 breast; MDA-MB-435 melanoma; SW-620 colon; MCF7 breast; HCT-116 colon; HCC-2998 colon; KM12 colon.
What all share (experiment): NCI-60 one-dose screen, 48 h (100 = growth as untreated, 0 = no growth, -100 = all killed)
What all share (details): 10 µM unless noted

With `COc1cccc2c(=O)c3c(sc12)c(NCCCN)nc1ccccc13`, the growth in the assay on T-47D breast is 82.6%; in the assay with BT-549 breast it was 90.4%; in the assay on MDA-MB-435 melanoma, 33.9%; with SW-620 colon, -48.7% (active); with MCF7 breast it was 24.9%; in the assay with HCT-116 colon, -73.9% (active). Besides, the figures for the growth with HCC-2998 colon and in the assay on KM12 colon were -57.3% (active) and 13%, respectively.
Consider `COc1ccc2c(c1)/C(=C/c1sc(=S)n(Cc3ccco3)c1O)C=N2`, for which the growth was 45.3% with T-47D breast; 7.24% (active) with BT-549 breast; -32.7% (active) with MDA-MB-435 melanoma; 28.1% with SW-620 colon; 21.8% with MCF7 breast; 11.9% in the assay on HCT-116 colon. The values for the growth in the assay with HCC-2998 colon and in the assay with KM12 colon were 44.7% and 23.9%, respectively.
For `CCCCC1CCCC12NC(=O)NC2=O` (configuration not stated), the growth with T-47D breast is 91.7%; in the assay with BT-549 breast, 95.1%; in the assay with MDA-MB-435 melanoma it was 109%; with SW-620 colon, 102%; with MCF7 breast, 105%; in the assay on HCT-116 colon it was 99.4%. For the same compound, the growth is 96.9% with HCC-2998 colon and 106% with KM12 colon.
For `CNC(=O)c1[nH]cc(-c2ccccc2)c1-c1cc(OC)c2c(c1OC)OCO2`, the growth is 88.7% in the assay with T-47D breast; 95.6% in the assay with BT-549 breast; 102% in the assay with MDA-MB-435 melanoma; 99.9% in the assay on SW-620 colon; 99.9% in the assay with MCF7 breast; 99.5% with HCT-116 colon. Also, the growth in the assay with HCC-2998 colon was 102%; in the assay with KM12 colon, 96.9%.
`C=C1C(=O)O[C@H]2[C@H]1CC/C(COC(=O)CSCC(=O)OC/C1=C/CC[C@@]3(C)O[C@H]3[C@H]3OC(=O)C(=C)[C@@H]3CC1)=C\CC[C@@]1(C)O[C@@H]21`: the growth in the assay with T-47D breast is 12.3%; in the assay on BT-549 breast it was -1.44% (active); with MDA-MB-435 melanoma, 26.8%; with SW-620 colon it was -29% (active); in the assay on MCF7 breast it was 23.4%; with HCT-116 colon, -46.6% (active). Further, the growth is 94.5% with HCC-2998 colon and 69.4% with KM12 colon.
Turning to `O=C(Cc1ccc2c(c1)OCCO2)Nc1nc2ccc(F)cc2s1`, the growth in the assay on T-47D breast was 93.6%; in the assay with BT-549 breast it was 89.6%; with MDA-MB-435 melanoma, 104%; in the assay on SW-620 colon, 104%; in the assay on MCF7 breast, 92.2%; with HCT-116 colon, 101%. In addition, the values for the growth in the assay on HCC-2998 colon and with KM12 colon were 122% and 108%, respectively.
For the compound `Cc1ccc(/C=C2\Oc3ccc(O)c(O)c3C2=O)cc1`, the growth with T-47D breast is 47.3%; with BT-549 breast it was 43.1%; in the assay with MDA-MB-435 melanoma it was 82.4%; in the assay with SW-620 colon it was 30.7%; with MCF7 breast, 31.6%; in the assay on HCT-116 colon, 17.8%. Also, the values for the growth in the assay on HCC-2998 colon and in the assay on KM12 colon were 70.2% and 77%, respectively.
As for `CN(C)c1ccc(/C=N\Nc2cc(=O)[nH]c3ccc(Cl)cc23)cc1`, the growth is 81.7% in the assay with T-47D breast; 85.5% with BT-549 breast; 105% in the assay on MDA-MB-435 melanoma; 86% with SW-620 colon; 81% in the assay with MCF7 breast; 88.4% in the assay with HCT-116 colon. Besides, the growth in the assay with HCC-2998 colon and in the assay with KM12 colon was 104% throughout.
As for `Brc1c[n+](Cc2ccc3ccccc3c2)cn1Cc1ccc2ccccc2c1`, the growth is 6.91% (active) in the assay with T-47D breast; -12.1% (active) in the assay with BT-549 breast; -32.1% (active) with MDA-MB-435 melanoma; 37.7% in the assay with SW-620 colon; 14.3% in the assay on MCF7 breast; 17% with HCT-116 colon. Also, the values for the growth in the assay on HCC-2998 colon and with KM12 colon were -28.5% (active) and -73.5% (active), respectively.
For `CNC(C)[C@H]1CCC2C3CCC4C[C@@H](N(C)C(=O)c5ccccc5)CC[C@]4(C)C3CC[C@@]21C` (some centres not stated), the growth with T-47D breast is 0.208% (active); with BT-549 breast, 31%; with MDA-MB-435 melanoma, -25.6% (active); in the assay with SW-620 colon, -21.7% (active); in the assay on MCF7 breast, 5.05% (active); with HCT-116 colon it was -1.52% (active). The growth is 18.4% in the assay on HCC-2998 colon and 15.4% in the assay with KM12 colon.
With `Cc1cc(=O)oc2cc(OC(=O)N3CCN(C)CC3)ccc12`, the growth was 105% with T-47D breast; 112% with BT-549 breast; 101% in the assay with MDA-MB-435 melanoma; 100% in the assay with SW-620 colon; 89.6% in the assay with MCF7 breast; 99.4% in the assay on HCT-116 colon. The growth was 110% with HCC-2998 colon and 101% in the assay on KM12 colon.
`COc1ccc2nc(NC(=O)c3cccnc3Nc3ccc(S(N)(=O)=O)cc3)sc2c1`: the growth is 84.6% with T-47D breast; 84.7% with BT-549 breast; 91.5% in the assay on MDA-MB-435 melanoma; 109% with SW-620 colon; 110% with MCF7 breast; 93.5% in the assay on HCT-116 colon. Besides, the growth is 114% in the assay on HCC-2998 colon and 97.8% in the assay on KM12 colon.
Turning to `O=c1c2cc(F)ccc2sc2c(N3CCCCC3)nc3ccccc3c12`, the growth is 105% with T-47D breast; 90.3% in the assay with BT-549 breast; 107% in the assay with MDA-MB-435 melanoma; 104% in the assay with SW-620 colon; 95.8% with MCF7 breast; 90.9% in the assay with HCT-116 colon. The growth with HCC-2998 colon is 101%; in the assay on KM12 colon, 105%.
As for `Cc1cccc(NCc2cn(-c3ccc(C(=O)O)cc3)nc2-c2ccc(C(=O)O)cc2)n1`, the growth with T-47D breast was 100%; in the assay on BT-549 breast, 104%; in the assay on MDA-MB-435 melanoma it was 101%; in the assay with SW-620 colon, 99.9%; in the assay with MCF7 breast, 97.4%; with HCT-116 colon, 107%. In addition, the growth is 112% in the assay on HCC-2998 colon and 102% with KM12 colon.

For the origin of these results see PubChem BioAssay (NCI).
